Compounds with a hit are over-represented: about 10% of the library has one in this group of screens.
Six1-Eya2 inh – blocks human Six1 binding to Eya2; AlphaScreen GST-Six1/His-Eya2 binding, biochemical; stronger effect = lower value; 0.56% of 360,000 active; activity change, % (concentration not given with the values); Q15475+O00167; in the data active means activity change below about -65%; inconclusive means mostly about -30% to -63%
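Homogeneous AlphaScreen proximity assay pairing GST-Six1 with His-tagged Eya2 (added as 5X mix: 250 nM and 500 nM) in 50 mM Tris pH 8.0, 300 mM NaCl, 1 mM TCEP. Glutathione donor and nickel acceptor beads; 1 h, 37 °C, dark.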
JMJD2A Tudor – blocks the human JMJD2A Tudor domain | 4.4% of 390,000 active | Potency, µM (titrated, usually from 114 µM), usual class: inhibitors | AlphaScreen JMJD2A-Tudor / H3K4me3 peptide binding | O75164 | AID 504339; further: nearly all actives have a fitted effect of over 50% in size
G9a block – G9a (human) methyltransferase inhibition; Potency, µM (doses to about 102 µM), actives largely listed as inhibitors; 8.8% of 350,000 active; AID 504332; G9a H3K9 monomethylation, AlphaScreen, 2 h; further: nearly all actives have a fitted effect of over 75% in size
Target sequence (Q96KQ7 913-1193 limits assumed): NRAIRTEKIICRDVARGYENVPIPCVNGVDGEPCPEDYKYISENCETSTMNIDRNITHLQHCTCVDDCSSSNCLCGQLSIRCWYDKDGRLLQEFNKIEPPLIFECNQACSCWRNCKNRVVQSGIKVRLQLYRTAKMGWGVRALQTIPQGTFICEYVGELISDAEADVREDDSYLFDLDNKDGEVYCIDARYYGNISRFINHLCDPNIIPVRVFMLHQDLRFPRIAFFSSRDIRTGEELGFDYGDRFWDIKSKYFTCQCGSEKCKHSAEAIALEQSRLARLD
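AlphaScreen read-out: biotin-H3K9 peptide (500 nM) methylation by 20 nM enzyme with 20 uM SAM, 2 h at room temperature after 15 min compound preincubation; anti-monomethyl H3K9 antibody plus donor/acceptor beads, 10 min dark.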
BAZ2B block – BAZ2B (human) inhibition | Q9UIF8 | AlphaScreen BAZ2B-H3K14Ac peptide displacement | Potency, µM (series often up to 114 µM), most hits filed as inhibitors | 4.4% of 360,000 active; further: nearly all actives have a fitted effect of over 60% in size
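AlphaScreen displacement: compounds (up to 110uM) incubated 30 min at room temperature with a preformed 50 nM BAZ2B/50 nM biotinylated H3K14Ac peptide complex in PBS pH 7.4 with Tween-20. Donor and acceptor beads at 10 ug/mL final added, 20 min light-protected before reading.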
CtBP-E1A inh – inhibitors of CtBP/E1A interaction | 0.49% of 340,000 active | AlphaScreen GST-E1A/His-CtBP binding, 1536-well; stronger effect = lower value | activity change, % (concentration not given with the values); in the data active means activity change below about -65%; inconclusive means mostly about -30% to -63%
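AlphaScreen with 125 nM GST-E1A and 125 nM His-CtBP (5X stocks) in Tris pH 8.0, 300 mM NaCl, BSA, Tween 20, TCEP. Compounds preincubated 2 h at 37 deg C, then glutathione donor/nickel acceptor beads added for 1 h at 37 deg C in dark.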
HP1b binding inh – blocks HP1-beta chromodomain binding to methylated histone tails. P83916. AlphaScreen HP1-beta / biotin-H3K9me3 peptide binding. Potency, µM (doses to about 114 µM), most hits filed as inhibitors. 0.56% of 390,000 active. AID 540317; further: nearly all actives have a fitted effect of over 70% in size
Target sequence (P83916 whole entry, looked up): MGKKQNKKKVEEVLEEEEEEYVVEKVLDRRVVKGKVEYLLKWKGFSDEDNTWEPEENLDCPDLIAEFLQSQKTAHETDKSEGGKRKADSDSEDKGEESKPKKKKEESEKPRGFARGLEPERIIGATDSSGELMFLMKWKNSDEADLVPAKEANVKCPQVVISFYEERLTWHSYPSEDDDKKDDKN
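Compound inhibition of the preformed complex between 50 nM HP1-beta and 50 nM biotinylated H3K9me3 peptide was read by AlphaScreen. Buffer was PBS pH 7.4 with 0.01% Tween-20. Incubations ran 30 min at room temperature, with 10 ug/mL donor/acceptor beads.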
Numbers stand for hits; [ ] = dose if it differs, or a comment. Unless noted, the call rests on the fitted dose curve; in most records, active means well fitted inhibition curve with a large enough effect; inconclusive means small, poorly fitted or top-dose-only effect; inactive means no such curve, though single readings can be large or run the other way.

Screening COc1cc(OC)cc(N2C(=O)CSC23C(=O)Nc2ccccc23)c1 (configuration not stated) returned JMJD2A Tudor inactive, G9a block inconclusive, BAZ2B block inactive and HP1b binding inh inactive.
`Cc1ccc(C)c(S(=O)(=O)N2CCN(C(=O)c3ccc(N4CCCC4)c([N+](=O)[O-])c3)CC2)c1` gave Six1-Eya2 inh inactive, JMJD2A Tudor inconclusive, G9a block 32µM, BAZ2B block inconclusive, CtBP-E1A inh inconclusive and HP1b binding inh inactive.
Screening Cc1ccc(NC2=Nc3ccccc3CS2)cc1 returned Six1-Eya2 inh inactive, JMJD2A Tudor inconclusive, G9a block 10µM, BAZ2B block inactive, CtBP-E1A inh inactive and HP1b binding inh inactive.
Cc1ccc(C2C(C#N)=C(N)N(c3cccnc3)C3=C2C(=O)CCC3)c(C)c1 (configuration not stated) was read as Six1-Eya2 inh inactive, JMJD2A Tudor inactive, BAZ2B block inactive, CtBP-E1A inh inactive and HP1b binding inh inactive.
`CC(NNC(=O)c1ccccc1)c1ccccc1` (configuration not stated) gave G9a block inactive[12.7 µM].
`O=C(C1=C(O)C(=O)N(c2nc3ccc(Cl)cc3s2)C1c1ccco1)c1ccco1` (configuration not stated) gave Six1-Eya2 inh inactive, JMJD2A Tudor 13µM, G9a block inconclusive, BAZ2B block 45µM, CtBP-E1A inh inactive and HP1b binding inh 28µM.
`CC1=C(C(=O)OC2CCCCCC2)C(c2ccc(Cl)cc2Cl)CC(=O)N1` (configuration not stated) gave JMJD2A Tudor inactive, G9a block inactive, BAZ2B block inactive and HP1b binding inh inactive.
Screening CCC1CN(C(=O)N2CCC(C(=O)N3CCN(c4ccccc4F)CC3)CC2)c2ccccc2O1 (configuration not stated) returned JMJD2A Tudor inactive, G9a block inactive, BAZ2B block inconclusive and HP1b binding inh inactive.
For CC(=O)Nc1ccc(C)c(NC(=S)Nc2ccc(F)cc2)c1 the results were Six1-Eya2 inh inactive, JMJD2A Tudor inactive, BAZ2B block inactive and HP1b binding inh inactive.
For CN(C)CCNC(=O)CN1C(=O)CCn2nc(-c3cn(C)c4ccccc34)cc21 the results were JMJD2A Tudor inactive, G9a block inactive, BAZ2B block inactive and HP1b binding inh inactive.
N#Cc1cccc(NC(=O)C2CCN(S(=O)(=O)c3ccc4c(c3)CCCN4C(=O)C3CCC3)CC2)c1 was read as JMJD2A Tudor inactive, G9a block inactive, BAZ2B block inactive and HP1b binding inh inactive.
For O=c1[nH]c(/C=C/c2ccc([N+](=O)[O-])cc2)c([N+](=O)[O-])c(=O)[nH]1 the results were Six1-Eya2 inh inactive, JMJD2A Tudor inactive, G9a block 28.2µM, BAZ2B block inactive and HP1b binding inh inactive.
COc1ccccc1N1CCN(C(=O)COc2ccc(C)cc2Br)CC1 was read as Six1-Eya2 inh inactive, JMJD2A Tudor inactive, G9a block inconclusive, BAZ2B block inactive, CtBP-E1A inh inactive and HP1b binding inh inactive.
Screening CCN(c1ccccc1)S(=O)(=O)c1cc2c(cc1C)N(C)CCO2 returned Six1-Eya2 inh inconclusive, JMJD2A Tudor inconclusive, G9a block 79.4µM, BAZ2B block inconclusive, CtBP-E1A inh inactive and HP1b binding inh inactive.
For CCOC(=O)CN1C(=O)S/C(=C/c2ccco2)C1=O the results were Six1-Eya2 inh inactive, JMJD2A Tudor inactive, G9a block inconclusive, BAZ2B block inconclusive, CtBP-E1A inh inactive and HP1b binding inh inactive.
CCOC(=O)C1=C(C)N(c2ccccc2)C(=O)/C1=C\c1cccs1 was read as Six1-Eya2 inh inactive, JMJD2A Tudor inconclusive, G9a block inconclusive, BAZ2B block 10µM, CtBP-E1A inh inactive and HP1b binding inh 28µM.
Screening COc1ccc(-c2cc(C(=O)N3CCN(c4ccccc4)CC3)c3ccccc3n2)cc1 returned Six1-Eya2 inh inactive, JMJD2A Tudor inactive, G9a block 40µM, BAZ2B block inactive, CtBP-E1A inh inactive and HP1b binding inh inactive.
COc1cccc(NC(=O)CN(C)C(C)C(=O)NC(C)c2ccc(Cl)cc2Cl)c1 (configuration not stated) was read as Six1-Eya2 inh inactive, JMJD2A Tudor inactive, G9a block 28µM, BAZ2B block inactive, CtBP-E1A inh inactive and HP1b binding inh inactive.
